Results: PubChem BioAssay (EPA / NIEHS)
Inconclusive results are not listed. The source made the active and inactive calls. How the source made its calls, unless noted: active means hit-call score of the fitted dose curve at least 0.9, where 1 is the maximum; inconclusive means response in the unintended direction; inactive means score below 0.9.

Columns and labels:
[1] = molecular target: Retinoic acid receptor alpha (Homo sapiens) (UniProt P10276); assay: ATG_DR5_RAR_CIS: Attagene CIS-FACTORIAL HepG2 Assay for human Retinoic Acid Receptor Alpha (RARE), DR5 submotif (AID 2282934; active means hit-call score of the fitted dose curve at least 0.9, where 1 is the maximum; inactive means score below 0.9); details: HepG2 Attagene cis-factorial RARE DR5 reporter, mRNA; actives raise or lower the signal
Sequence of Retinoic acid receptor alpha (Homo sapiens) (P10276 whole entry, looked up): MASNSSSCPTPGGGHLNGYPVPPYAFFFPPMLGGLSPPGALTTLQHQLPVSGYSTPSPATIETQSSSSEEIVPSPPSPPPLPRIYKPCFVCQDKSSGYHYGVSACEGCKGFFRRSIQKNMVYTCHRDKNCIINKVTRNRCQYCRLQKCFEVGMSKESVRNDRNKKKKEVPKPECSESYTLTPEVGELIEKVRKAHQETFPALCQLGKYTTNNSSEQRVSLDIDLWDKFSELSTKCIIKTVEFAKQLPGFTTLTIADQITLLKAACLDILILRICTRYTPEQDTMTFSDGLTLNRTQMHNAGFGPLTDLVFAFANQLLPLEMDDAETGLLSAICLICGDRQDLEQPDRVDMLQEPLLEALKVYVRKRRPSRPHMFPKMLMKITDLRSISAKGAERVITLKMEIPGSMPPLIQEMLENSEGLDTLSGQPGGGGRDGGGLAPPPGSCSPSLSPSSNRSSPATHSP
Summary of the method: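 HepG2, transient cis-reporter transfection, 24 h exposure. mRNA readout: RT-PCR, FAM label, HpaI cut, capillary electrophoresis. DMSO baseline, gain/loss fitting.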

[2] = ATG_M_19_CIS: Attagene CIS-FACTORIAL HepG2 Assay for M19 Transcription Factor (Internal Marker) (AID 2282939; active means hit-call score of the fitted dose curve at least 0.9, where 1 is the maximum; inactive means score below 0.9); details: HepG2 Attagene CIS-FACTORIAL M19 internal marker reporter; actives raise or lower the signal
Summary of the method: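 HepG2, MRTU transient transfection, 24 h dosing. Total RNA → RT-PCR → 6-FAM primer extension → HpaI digest → CE fluorescence. Bidirectional curve fit, DMSO negative control.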

[3] = molecular target: Hepatocyte nuclear factor 3-beta (Homo sapiens) (UniProt Q9Y261); assay: ATG_FoxA2_CIS: Attagene CIS-FACTORIAL HepG2 Assay for human Forkhead box A2 (FOXA2) (AID 2282942; active means hit-call score of the fitted dose curve at least 0.9, where 1 is the maximum; inactive means score below 0.9); details: HepG2 cis-reporter transcription factor activity, 24 h; actives raise or lower the signal
Sequence of Hepatocyte nuclear factor 3-beta (Homo sapiens) (Q9Y261 whole entry, looked up): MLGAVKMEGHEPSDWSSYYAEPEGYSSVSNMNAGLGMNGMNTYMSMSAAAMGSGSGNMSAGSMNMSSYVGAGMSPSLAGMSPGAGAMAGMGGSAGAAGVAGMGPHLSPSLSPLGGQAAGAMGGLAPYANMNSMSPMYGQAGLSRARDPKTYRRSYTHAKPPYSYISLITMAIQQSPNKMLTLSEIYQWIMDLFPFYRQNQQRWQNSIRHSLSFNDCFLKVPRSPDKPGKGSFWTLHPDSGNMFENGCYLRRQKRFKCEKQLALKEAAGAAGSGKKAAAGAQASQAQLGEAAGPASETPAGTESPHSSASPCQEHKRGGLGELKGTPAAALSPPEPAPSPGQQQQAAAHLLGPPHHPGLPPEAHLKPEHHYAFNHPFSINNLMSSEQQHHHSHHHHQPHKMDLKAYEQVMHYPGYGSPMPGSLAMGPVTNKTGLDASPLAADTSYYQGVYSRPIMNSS
Summary of the method: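 HepG2 transiently transfected with a multiplexed cis-promoter reporter library read endogenous FOXA2 activity. After 24 h compound exposure, reporter mRNA was quantified by RT-PCR, HpaI digestion and capillary electrophoresis. Bidirectional fit against DMSO.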

[4] = ATG_M_32_CIS: Attagene CIS-FACTORIAL HepG2 Assay for M32 Transcription Factor (Internal Marker) (AID 2282949; active means hit-call score of the fitted dose curve at least 0.9, where 1 is the maximum; inactive means score below 0.9;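 further: background control marker of the multiplexed CIS panel rather than a real target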); details: HepG2 Attagene cis-factorial M32 reporter, mRNA; actives raise or lower the signal
Summary of the method: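 Following 24 h chemical exposure of HepG2 cells transiently expressing cis-promoter reporter constructs, reporter transcript levels were determined by RT-PCR with fluorescent labelling and capillary electrophoresis, then fitted bidirectionally against DMSO.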

[5] = ATG_PBREM_CIS: Attagene CIS-FACTORIAL HepG2 Assay for human Phenobarbital-responsive Enhancer Module (PBREM) (AID 2282955; active means hit-call score of the fitted dose curve at least 0.9, where 1 is the maximum; inactive means score below 0.9); details: HepG2 PBREM cis-reporter, Attagene multiplexed transcription; actives raise or lower the signal
Summary of the method: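 HepG2 cells transiently transfected with multiple cis-regulated reporter units measure endogenous transcription factor activity; 24 h compound exposure. Reporter mRNA quantified by RT-PCR, fluorescent labelling, HpaI digestion and capillary electrophoresis; bidirectional fit versus DMSO.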

[6] = ATG_RORE_CIS: Attagene CIS-FACTORIAL HepG2 Assay for human RAR-related Orphan Receptor Element (RORE) (AID 2282959; active means hit-call score of the fitted dose curve at least 0.9, where 1 is the maximum; inactive means score below 0.9); details: HepG2 Attagene cis-factorial RORE reporter, mRNA; actives raise or lower the signal
Summary of the method: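 HepG2 cells carrying transiently transfected cis-regulated reporter units; RORE-driven reporter mRNA quantified 24 h post-dosing by RT-PCR, 6-FAM primer extension, HpaI digestion and capillary electrophoresis. Bidirectional fit versus DMSO.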

[7] = ATG_Sox_CIS: Attagene CIS-FACTORIAL HepG2 Assay for human SRY-box transcription factor (SOX) (AID 2282960; active means hit-call score of the fitted dose curve at least 0.9, where 1 is the maximum; inactive means score below 0.9); details: HepG2 Attagene cis-factorial SOX reporter, mRNA; actives raise or lower the signal
Summary of the method: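 HepG2 cells transiently transfected with multiple cis-regulated reporter units, then dosed for 24 h. Reporter mRNA quantified by RT-PCR, fluorescent labelling, HpaI digestion and capillary electrophoresis; bidirectional fit versus DMSO.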

[8] = molecular target: Hepatocyte nuclear factor 4-alpha (Homo sapiens) (UniProt P41235); assay: ATG_HNF4a_TRANS: Attagene TRANS-FACTORIAL HepG2 Assay for human Hepatocyte Nuclear Factor 4 alpha (HNF4a) (AID 2282982); details: HepG2 HNF4a transactivation reporter, mRNA readout
Sequence of Hepatocyte nuclear factor 4-alpha (Homo sapiens) (P41235 whole entry, looked up): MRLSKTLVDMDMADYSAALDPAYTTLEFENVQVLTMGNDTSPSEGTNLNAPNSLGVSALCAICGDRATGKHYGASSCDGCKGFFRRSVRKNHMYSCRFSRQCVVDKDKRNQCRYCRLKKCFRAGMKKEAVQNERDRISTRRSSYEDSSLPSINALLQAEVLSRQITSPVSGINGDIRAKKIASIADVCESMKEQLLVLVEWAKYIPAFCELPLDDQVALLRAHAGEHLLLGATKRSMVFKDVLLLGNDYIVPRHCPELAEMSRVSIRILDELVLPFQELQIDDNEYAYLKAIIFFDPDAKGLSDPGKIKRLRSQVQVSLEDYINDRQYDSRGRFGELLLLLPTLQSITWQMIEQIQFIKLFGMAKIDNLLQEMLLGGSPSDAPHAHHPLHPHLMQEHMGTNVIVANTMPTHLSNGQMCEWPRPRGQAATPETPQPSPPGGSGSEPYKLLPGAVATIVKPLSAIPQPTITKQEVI
Summary of the method: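 Transfected HepG2 reporter cells are dosed for 24 h; reporter RNA is reverse-transcribed, amplified, fluorescently labelled and HpaI-digested before CE sizing. Positive-direction fit against DMSO.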

[9] = ATG_M_32_TRANS: Attagene TRANS-FACTORIAL HepG2 Assay for M32 Transcription Factor (Internal Marker) (AID 2282984); details: HepG2 Attagene TRANS M32 internal marker reporter;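 further: transcript level of a background control reporter unit measured by RT-PCR and capillary electrophoresis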
Summary of the method: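 Using transiently transfected HepG2 cells exposed to test chemicals for 24 h, reporter transcripts are converted to labelled cDNA fragments and quantified by capillary electrophoresis. DMSO defines the activity baseline.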

[10] = molecular target: human Peroxisome Proliferator-activated Receptor alpha (PPARa), PPARA (gene 5465) (UniProt Q07869); assay: ATG_PPARa_TRANS: Attagene TRANS-FACTORIAL HepG2 Assay for human Peroxisome Proliferator-activated Receptor alpha (PPARa) (AID 2283001)
Sequence of human Peroxisome Proliferator-activated Receptor alpha (PPARa), PPARA (gene 5465) (Q07869 whole entry, looked up, the tested form may be a part): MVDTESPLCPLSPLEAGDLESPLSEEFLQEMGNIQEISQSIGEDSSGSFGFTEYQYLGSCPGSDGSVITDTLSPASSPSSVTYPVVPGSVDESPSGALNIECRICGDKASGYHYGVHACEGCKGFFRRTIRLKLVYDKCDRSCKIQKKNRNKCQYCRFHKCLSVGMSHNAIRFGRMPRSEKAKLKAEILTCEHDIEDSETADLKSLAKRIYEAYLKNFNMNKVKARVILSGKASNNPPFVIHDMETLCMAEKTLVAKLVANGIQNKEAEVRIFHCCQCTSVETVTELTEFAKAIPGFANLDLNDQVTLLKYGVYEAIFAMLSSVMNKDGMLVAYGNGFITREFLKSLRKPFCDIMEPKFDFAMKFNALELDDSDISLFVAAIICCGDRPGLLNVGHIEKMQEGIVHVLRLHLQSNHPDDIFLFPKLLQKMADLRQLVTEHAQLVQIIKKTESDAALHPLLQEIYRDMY
Summary of the method: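 Reporter transcripts from GAL4-UAS units in transfected HepG2 were quantified 24 h after dosing. Detection used reverse transcription, PCR, fluorescent primer extension and capillary electrophoresis, with DMSO as baseline.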

[11] = molecular target: Retinoic acid receptor RXR-alpha (Homo sapiens) (UniProt P19793); assay: ATG_RXRa_TRANS: Attagene TRANS-FACTORIAL HepG2 Assay for human Retinoid X Receptor alpha (RXRa) (AID 2283012)
Sequence of Retinoic acid receptor RXR-alpha (Homo sapiens) (P19793 whole entry, looked up, the tested form may be a part): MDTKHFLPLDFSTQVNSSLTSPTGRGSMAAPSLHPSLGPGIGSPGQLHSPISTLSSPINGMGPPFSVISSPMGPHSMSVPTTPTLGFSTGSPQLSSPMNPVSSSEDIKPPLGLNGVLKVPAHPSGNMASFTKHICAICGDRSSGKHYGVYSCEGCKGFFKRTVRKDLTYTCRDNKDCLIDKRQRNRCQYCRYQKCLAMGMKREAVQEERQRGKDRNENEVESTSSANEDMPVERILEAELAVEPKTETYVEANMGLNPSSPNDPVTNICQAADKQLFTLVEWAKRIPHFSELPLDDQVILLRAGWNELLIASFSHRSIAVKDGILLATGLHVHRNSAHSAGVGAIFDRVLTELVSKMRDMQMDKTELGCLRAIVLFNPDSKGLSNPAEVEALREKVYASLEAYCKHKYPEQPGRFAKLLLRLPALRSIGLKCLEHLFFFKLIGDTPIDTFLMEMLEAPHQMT
Summary of the method: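 Cells (HepG2) carried transiently transfected GAL4-responsive reporter units. Following a 24 h chemical incubation, reporter mRNA induction was read via RT-PCR fragment analysis; DMSO served as negative control and baseline.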

[12] = molecular target: human Retinoid X Receptor beta (RXRb), RXRB (gene 6257) (UniProt P28702); assay: ATG_RXRb_TRANS: Attagene TRANS-FACTORIAL HepG2 Assay for human Retinoid X Receptor beta (RXRb) (AID 2283013)
Sequence of human Retinoid X Receptor beta (RXRb), RXRB (gene 6257) (P28702 whole entry, looked up): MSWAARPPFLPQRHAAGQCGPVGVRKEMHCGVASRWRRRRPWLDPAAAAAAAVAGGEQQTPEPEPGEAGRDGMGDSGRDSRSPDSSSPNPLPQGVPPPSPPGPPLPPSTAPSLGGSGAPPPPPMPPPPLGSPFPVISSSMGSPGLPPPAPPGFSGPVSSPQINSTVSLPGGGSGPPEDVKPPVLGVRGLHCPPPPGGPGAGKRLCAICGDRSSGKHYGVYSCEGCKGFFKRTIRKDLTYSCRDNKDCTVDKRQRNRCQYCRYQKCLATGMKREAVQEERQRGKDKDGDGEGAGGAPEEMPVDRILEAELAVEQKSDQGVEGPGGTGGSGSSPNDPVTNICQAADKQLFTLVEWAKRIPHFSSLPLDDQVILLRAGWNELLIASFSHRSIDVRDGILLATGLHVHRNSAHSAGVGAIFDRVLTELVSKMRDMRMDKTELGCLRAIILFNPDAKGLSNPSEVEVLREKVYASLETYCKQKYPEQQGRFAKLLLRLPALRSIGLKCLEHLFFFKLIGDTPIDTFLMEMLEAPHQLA
Summary of the method: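 Multiplexed TRANS reporter assay in HepG2; 24 h dosing; reporter mRNA by RT-PCR/CE fluorescence; gain-of-signal relative to DMSO.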

[13] = TOX21_p53_BLA_p2_viability: Viability Assessment in the Tox21 HCT-116 p53 Agonism Beta-lactamase Assay, Phase 2 (AID 2283591);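 further: compound exposure lasted 16 h at 37 °C; actives lower the ATP signal meaning cytotoxicity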
Summary of the method: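 Cytotoxicity readout: CellTiter-Glo ATP luminescence, 30 min at room temperature, after the beta-lactamase read. Cells were HCT116 exposed 16 h at 37C to compounds pin-transferred at 217-fold dilution from DMSO stocks.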

[14] = molecular target: Cellular tumor antigen p53 (Homo sapiens) (UniProt P04637); assay: TOX21_p53_BLA_p2_ratio: Tox21 HCT-116 p53 Agonism Beta-lactamase Assay, Ratio, Phase 2 (AID 2283592)
Sequence of Cellular tumor antigen p53 (Homo sapiens) (P04637 whole entry, looked up): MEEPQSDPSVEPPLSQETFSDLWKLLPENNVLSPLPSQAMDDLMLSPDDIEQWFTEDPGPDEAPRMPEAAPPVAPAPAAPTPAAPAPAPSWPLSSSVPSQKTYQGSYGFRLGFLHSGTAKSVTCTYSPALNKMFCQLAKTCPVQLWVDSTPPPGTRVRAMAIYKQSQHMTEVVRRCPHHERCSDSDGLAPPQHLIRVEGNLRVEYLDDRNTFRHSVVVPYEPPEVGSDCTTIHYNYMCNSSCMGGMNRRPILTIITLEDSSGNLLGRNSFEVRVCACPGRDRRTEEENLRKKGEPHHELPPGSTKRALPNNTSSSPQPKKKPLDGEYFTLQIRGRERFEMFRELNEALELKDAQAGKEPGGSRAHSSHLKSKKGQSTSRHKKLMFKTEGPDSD
Summary of the method: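 HCT116 p53-bla; 4000 cells/well; 5 h pre-incubation; cpd in DMSO, 217-fold dilution; 16 h 37C/5% CO2; CCF4-AM 2 h RT; Ex 405, Em 460/530 ratio; DMSO = baseline; positive fitting direction.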

[15] = TOX21_p53_BLA_p3_viability: Viability Assessment in the Tox21 HCT-116 p53 Agonism Beta-lactamase Assay, Phase 3 (AID 2283593);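 further: cells exposed to compound for 16 h before reading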
Summary of the method: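 Cellular ATP was quantified by CellTiter-Glo luminescence, read after 30 min at room temperature. Beforehand, HCT116 cells (4000/well) received compound 5 h post-seeding, 217-fold diluted from DMSO, then incubated 16 h at 37C.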

[16] = molecular target: Cellular tumor antigen p53 (Homo sapiens) (UniProt P04637); assay: TOX21_p53_BLA_p3_ratio: Tox21 HCT-116 p53 Agonism Beta-lactamase Assay, Ratio, Phase 3 (AID 2283596)
Summary of the method: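 HCT116 p53-bla cells (4000/well) given compound in DMSO (217-fold dilution) after 5 h, incubated 16 h at 37C. CCF4-AM substrate 2 h at room temperature; 460/530 nm emission ratio, gain fitted against DMSO.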

[17] = molecular target: Cellular tumor antigen p53 (Homo sapiens) (UniProt P04637); assay: TOX21_p53_BLA_p5_ratio: Tox21 HCT-116 p53 Agonism Beta-lactamase Assay, Ratio, Phase 5 (AID 2283599)
Summary of the method: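 Beta-lactamase reporter ratio (blue 460 nm over green 530 nm, 405 nm excitation) after 2 h CCF4-AM loading, in HCT-116 cells exposed 16 h at 37 C to compounds pinned at 217-fold dilution. Increases relative to DMSO baseline scored.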

[18] = TOX21_p53_BLA_p5_viability: Viability Assessment in the Tox21 HCT-116 p53 Agonism Beta-lactamase Assay, Phase 5 (AID 2283600)
Summary of the method: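 4000 cells/well; 5 h pre-incubation; DMSO compounds pin-transferred, 217-fold dilution; 16 h, 37C/5% CO2; CCF4-AM 2 h RT; CellTiter-Glo 30 min RT; luminescence.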

[19] = molecular target: Cellular tumor antigen p53 (Homo sapiens) (UniProt P04637); assay: TOX21_p53_BLA_p4_ratio: Tox21 HCT-116 p53 Agonism Beta-lactamase Assay, Ratio, Phase 4 (AID 2283601)
Summary of the method: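 Signal is the blue/green (460nm/530nm) ratio of cleaved versus uncleaved CCF4-AM substrate, read after 2 h substrate loading. Cells were HCT116 carrying the p53-responsive beta-lactamase reporter, dosed 16 h at 37C, 5% CO2; CellTiter-Glo measured in parallel.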

[20] = ATG_PXRE_CIS: Attagene CIS-FACTORIAL HepG2 Assay for human Pregnane X Receptor Element (PXRE) (AID 2282957; active means hit-call score of the fitted dose curve at least 0.9, where 1 is the maximum; inactive means score below 0.9); details: HepG2 Attagene CIS-FACTORIAL PXRE reporter, mRNA; actives raise or lower the signal
Summary of the method: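 Transfect HepG2 with MRTUs (cis promoter elements); dose chemical, incubate 24 h; isolate RNA, RT with oligo(dT), PCR, 6-FAM label, HpaI cut, CE. Gain/loss fit vs DMSO.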

Measured: AC50

O=C(OCc1ccccc1)c1ccccc1
not listed: [13] | [14] | [15] | [16] | [17] | [18] | [19] | [20]
inactive: all other assays above

Cc1ccccc1S(N)(=O)=O
not listed: [3] | [4] | [8] | [10] | [19] | [20]
inactive: all other assays above

OCCN(CCO)c1cccc(Cl)c1
not listed: [1] | [3] | [9] | [10] | [15] | [18] | [20]
inactive: all other assays above

Brc1ccc(Oc2ccc(Br)cc2)cc1
active: [20] 27.3 µM
not listed: [2] | [3] | [8] | [10]
inactive: all other assays above

CC(C)CC(=O)CC(C)CC(C)C (centres undefined)
active: [20] 29.3 µM
not listed: [8] | [10]
inactive: all other assays above

COC(=O)CCSCCC(=O)OC
inactive: [1] | [2] | [3] | [4] | [5] | [6] | [9] | [10]

Oc1ccc(Oc2ccccc2)cc1
active: [20] 26.4 µM | [12] 59.2 µM | [14] 45 µM
not listed: [8] | [9] | [18]
inactive: all other assays above

CCO[Si](CCCN)(OCC)OCC
active: [20] 100 µM
not listed: [1] | [6] | [9] | [12] | [15]
inactive: all other assays above

CCCCCCCC#N
inactive: [1] | [2] | [4] | [6] | [7] | [8] | [11]

Nc1nnc(-c2ccc([N+](=O)[O-])o2)o1
active: [14] 85.7 µM | [19] 70.1 µM
not listed: [4] | [6] | [9] | [11] | [20]
inactive: all other assays above

Cc1cccnc1
inactive: [2] | [3] | [4] | [5] | [20] | [6] | [7] | [9] | [11]

NC(N)=Nc1nc(CSCCC(N)=NS(N)(=O)=O)cs1
active: [2] 153 µM
not listed: [3] | [5] | [6] | [7] | [8] | [11] | [20]
inactive: all other assays above

CN1CCCC1
not listed: [4] | [12] | [16] | [18] | [20]
inactive: all other assays above

[O-][n+]1ccc(Cl)cc1
inactive: [1] | [2] | [4] | [5] | [20] | [8] | [10] | [12] | [14]

O=C(O)c1cc(Cl)cc(Cl)c1O
active: [20] 68.7 µM
not listed: [1] | [2] | [3] | [5] | [9]
inactive: all other assays above

CCC(C)=NO
not listed: [2] | [3] | [4] | [6] | [7] | [11] | [12] | [18]
inactive: all other assays above

CC1=C(CC(=O)O)c2cc(F)ccc2/C1=C\c1ccc(S(C)=O)cc1 (centres undefined)
active: [5] 26 µM
inactive: [3] | [6] | [9] | [10] | [11] | [12] | [13] | [15] | [17] | [18]

CCC(C)C1N=C(C)C(C)S1 (centres undefined)
not listed: [2] | [5] | [8] | [10] | [14] | [15] | [18] | [20]
inactive: all other assays above

CC[N+](CC)(CC(=O)Nc1c(C)cccc1C)Cc1ccccc1 (tested in a mixture with another compound)
inactive: [2] | [3] | [7] | [8]
active: [20] 21.8 µM

COc1cccc(OC)c1C(=O)O
not listed: [1] | [7] | [10] | [11] | [13] | [15]
inactive: all other assays above

C1CN(CCOCCN2CCOCC2)CCO1
inactive: [13] | [16]

CC(C)CC(=O)CC(C)C
not listed: [1] | [4] | [5] | [8] | [9] | [10] | [12] | [20]
inactive: all other assays above
